# p53null 39C tox – p53 null cell cytotoxicity, nonpermissive temperature. AID 904. H1299 p53-null (neo) cells, 39C, ATPlite viability, 24 h. 55,000 compounds, 0.97% hits. Potency, µM (highest dose often 46.1 µM), hits mostly cytotoxic; further: nearly all actives have a fitted effect of over 50% in size
#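 Temperature-shift cytotoxicity format: compound titrations on p53-null or A138V-expressing H1299 cells held 24 hr at 39C, cell ATP then measured, AC50 from Hill model.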
# S16 F2sN tox – S16 Schwann cell cytotoxicity. S16 Pmp22-F2sN Schwann cells viability, CellTiter-Glo, 24 h. Potency, µM (doses to about 57.5 µM), actives largely listed as cytotoxic. 43,000 compounds, 0.48% hits. AID 1508642; further: nearly all actives have a fitted effect of over 65% in size
#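 Rat S16 Schwann reporter line, 24 h treatment with library compounds delivered at 23 nL per well. Cell viability by CellTiter-Glo luminescence.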
# PMP22 txn – PMP22 gene transcription modulation; S16 Pmp22-F2sN Schwann cells, FLuc/NLuc coincidence luminescence, 24 h; Potency, µM (titrated, usually from 57.5 µM), hits mostly inhibitors; 43,000 compounds, 2% hits; AID 1508649; active means clear falling dose curves in both reporters; inconclusive means both reporters move, but less clearly or upward; inactive means either reporter flat; the % is the NLuc reporter signal
#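 Reporter cells (S16 Pmp22-F2sN, 500–1,000 per well) exposed to compounds for 24 h, 37C, 5% CO2; lysis with FLuc read after 10 min, then Stop&Glo and NLuc read after 10 min.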
# mTORC1 inh – mTORC1 pathway inhibition measured by phospho-rpS6; AID 493208; Tsc2-/- p53-/- MEF, phospho-rpS6 immunofluorescence/PI, 24 h; Potency, µM (top dose mostly 38.3 µM), usual class: inhibitors; 44,000 compounds, 0.78% hits; further: nearly all actives have a fitted effect of over 50% in size
#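 Tsc2-/-, p53-/- mouse embryonic fibroblasts (empty-vector line) exposed to compound 24 hrs at 37 C, fixed, immunostained for phospho-rpS6 and counterstained with propidium iodide. Acumen laser scanning gives % positive cells from Alexa 488/PI ratio, thresholded using 7.5 nM rapamycin; PI count gives viability.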
# p53null 32C tox – selectivity test: cytotoxicity in p53 null cells, permissive temperature; Potency, µM (top dose mostly 46.1 µM), actives largely listed as cytotoxic; AID 903; H1299-neo p53 null cells, ATP luminescence, 24 h, 32C; 55,000 compounds, 0.62% hits; further: nearly all actives have a fitted effect of over 55% in size
#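 Luminescent ATP readout gave cell viability of p53-null H1299-neo cells after a 24 h compound exposure at the permissive 32C. Titrations ran up to 46 uM, and AC50s were fitted with the standard Hill equation.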
# OvCa metastasis – inhibitors of ovarian cancer cell adhesion and invasion in omental model; SKOV3ip1-GFP adhesion/invasion on 3D omental model, fluorescence; Potency, µM (series often up to 45.8 µM), most hits filed as inhibitors; 46,000 compounds, 0.1% hits; AID 1963576; further: nearly all actives have a fitted effect of over 65% in size
#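 A 3D layer of primary human omental fibroblasts, mesothelial cells, fibronectin and collagen I, grown 48 hr, received SKOV3ip1-GFP cells in serum-free medium plus compounds at 0.36-46 umol/L. After 2 hr RT and 16 hr 37 C, fixed adherent GFP cells were counted; normalized to DMSO and tomatine.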
# NLuc sat counter – counter-screen for PMP22 expression modulators: NanoLuc inhibition, saturating substrate; shares compounds with PMP22 txn; Secreted NLuc enzyme (filtered S16 cell medium), Nano-Glo luminescence; Potency, µM (titrated, usually from 57.5 µM), usual class: inhibitors; 690 compounds, 4% hits; AID 1508638
# NLuc Km ctr – NanoLuc inhibition at Km substrate, PMP22 artifact check | Potency, µM (titrated, usually from 57.5 µM), actives largely listed as inhibitors | secreted NLuc enzyme, coelenterazine luminescence, Km conditions | AID 1508639 | 690 compounds, 5% hits | shares compounds with PMP22 txn
# FLuc counter – firefly luciferase enzyme inhibition artifact for PMP22 screen; shares compounds with PMP22 txn; purified P. pyralis FLuc, luminescence, 10 min; Potency, µM (doses to about 57.5 µM), actives largely listed as inhibitors; 690 tested, under 10 active
# Target sequence (P08659 whole entry, looked up): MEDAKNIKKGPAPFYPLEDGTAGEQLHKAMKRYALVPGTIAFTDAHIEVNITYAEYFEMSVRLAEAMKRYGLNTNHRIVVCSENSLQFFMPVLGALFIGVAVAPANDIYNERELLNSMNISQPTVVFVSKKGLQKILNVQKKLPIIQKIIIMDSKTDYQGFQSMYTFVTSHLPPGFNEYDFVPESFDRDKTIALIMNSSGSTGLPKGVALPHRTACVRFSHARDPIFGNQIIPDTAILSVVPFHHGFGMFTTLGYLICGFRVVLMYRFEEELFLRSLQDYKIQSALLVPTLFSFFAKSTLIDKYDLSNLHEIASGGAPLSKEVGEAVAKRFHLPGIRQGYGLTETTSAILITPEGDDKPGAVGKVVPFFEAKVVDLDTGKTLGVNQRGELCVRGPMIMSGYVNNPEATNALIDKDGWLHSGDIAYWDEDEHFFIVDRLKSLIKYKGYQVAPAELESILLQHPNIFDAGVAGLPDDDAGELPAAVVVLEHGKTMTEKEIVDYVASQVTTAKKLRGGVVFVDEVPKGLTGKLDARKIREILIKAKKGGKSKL
# S16 viab conf – confirmation of cytotoxicity in S16 Pmp22-F2sN Schwann cells (luciferase reporters placed in the Pmp22 gene); shares compounds with PMP22 txn; S16 Schwann cells viability, CellTiter-Glo ATP luminescence, 24 h; Potency, µM (series often up to 57.5 µM), actives largely listed as cytotoxic; 690 compounds, 7% hits; AID 1508641
# PMP22 txn cnf – confirmation of modulators of PMP22 gene transcription in S16 cells; shares compounds with PMP22 txn; S16 Schwann cells Pmp22-F2sN, dual luciferase, 24 h; Potency, µM (top dose mostly 57.5 µM), actives largely listed as inhibitors; 690 compounds, 22% hits; active means clear falling dose curves in both reporters; inconclusive means both reporters move, but less clearly or upward; inactive means either reporter flat; the % is the FLuc reporter signal
# PMP22 prot conf – rat PMP22 protein level modulation, confirmatory. Potency, µM (titrated, usually from 27.9 µM), usual class: inhibitors. 95 tested, under 10 active. S16 Schwann cells Pmp22-HiBiT, luminescence, 48 h. AID 1508647. shares compounds with PMP22 txn
# Target sequence (P25094 whole entry, looked up): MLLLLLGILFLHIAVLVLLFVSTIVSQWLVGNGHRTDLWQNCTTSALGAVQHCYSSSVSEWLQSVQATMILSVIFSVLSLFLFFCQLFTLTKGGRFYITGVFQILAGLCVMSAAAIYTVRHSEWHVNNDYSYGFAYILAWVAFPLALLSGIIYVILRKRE
# Hits are given with their value; - = inactive; ? = inconclusive; . = not tested or not shown. Hits are enriched below; roughly 3% of the tested compounds scored in any of these assays. Unless noted, the call rests on the fitted dose curve; in most records, active means well fitted curve in the direction sought with a large enough effect; inconclusive means small, poorly fitted or top-dose-only effect, or another doubt; inactive means no such curve, though single readings can be large; an effect the other way counts as inactive or inconclusive.
SMILES,p53null 39C tox,S16 F2sN tox,PMP22 txn,mTORC1 inh,p53null 32C tox,OvCa metastasis,NLuc sat counter,NLuc Km ctr,FLuc counter,S16 viab conf,PMP22 txn cnf,others
CCc1ccc(NC(=O)Cn2c(=O)n(-c3ccccc3)c(=O)c3ccc(C(=O)NCc4ccc5c(c4)OCO5)cc32)cc1,-,-,?,?,-,-,.,.,.,.,.,
Cc1cc(S(=O)(=O)NCC(c2ccco2)S(=O)(=O)c2ccccc2)ccc1F (stereo not given),-,?,-,-,-,-,.,.,.,.,.,
CCOc1ccc(-n2c(SCC(=O)NC3CCCCC3)nc3c([nH]c4ccccc43)c2=O)cc1,-,-,-,-,-,-,.,.,.,.,.,
CCCN(CCC)C(=O)CSc1c2c(nc3ccc(Cl)cc13)CCCC2,?,-,?,-,-,-,.,.,.,.,.,
COc1ccccc1-c1cc(C(F)(F)F)nc(S(=O)(=O)CCCC(=O)Nc2ccccc2F)n1,?,?,8.91µM,16.5µM,?,?,?,?,-,?,6.9µM,PMP22 prot conf=-
CC1CCN(S(=O)(=O)c2ccc3ncn(CC(=O)Nc4ccccc4C(F)(F)F)c(=O)c3c2)CC1,.,-,?,-,.,-,-,-,-,-,-,
CCN(CC)C(=O)c1sc2c(c1C)c(=O)n(-c1ccccc1)c(=O)n2Cc1cc(=O)n2ccccc2n1,-,-,11.5µM,-,-,-,-,-,-,-,-,
Cn1c(=O)oc2cc(S(=O)(=O)N3CCCC(C(=O)N4CCN(c5ccc(Cl)cc5)CC4)C3)ccc21 (stereo not given),-,?,5.1µM,-,-,-,?,-,-,-,15µM,PMP22 prot conf=?
CCOc1ccccc1NC(=O)c1c(NCc2ccc(C)o2)sc2c1CCCCC2,-,-,13µM,-,-,-,?,?,-,-,?,
CCCS(=O)(=O)c1ncc(Cl)c(C(=O)Nc2c(C(=O)Nc3ccccc3)oc3ccccc23)n1,15.8µM,?,7.13µM,2.07µM,-,-,-,1.37µM,-,17.2µM,8.16µM,
O=C(Cn1c(=O)n(Cc2ccccc2)c(=O)c2sc3ccccc3c21)Nc1ccc(F)cc1,?,?,14µM,-,-,-,-,-,-,?,?,
Cc1ccc(F)cc1NC(=O)CSc1nc(-c2cccs2)cc(C(F)(F)F)n1,?,-,14.1µM,?,-,-,-,-,-,-,-,
O=C(c1ccc(CS(=O)c2ccccc2Cl)o1)N1CCN(c2cccc(C(F)(F)F)c2)CC1 (stereo not given),?,-,11.9µM,?,-,-,-,?,-,-,?,PMP22 prot conf=?
Cc1ccc(C(=O)Nc2ccc3nc(SCC(=O)N4CCc5ccccc54)sc3c2)cc1,-,-,-,-,-,-,.,.,.,.,.,
CCN(C(=O)c1cc2c(s1)-c1ccccc1OC2)c1cccc(C(F)(F)F)c1,-,-,20µM,-,-,-,?,-,-,?,-,
CC(=O)c1ccc(N2CCN(S(=O)(=O)c3cc(-c4onc(C)c4C)ccc3C)CC2)cc1,-,-,10.1µM,-,-,-,?,?,-,-,-,
COc1cc(-c2noc(-c3ccc(NCc4ccco4)c([N+](=O)[O-])c3)n2)cc(OC)c1OC,-,-,3.2µM,-,-,-,?,?,-,-,?,
CCN(CCO)C(=O)CC(c1ccccc1)c1cc(Br)ccc1O (stereo not given),-,.,.,.,-,.,.,.,.,.,.,
COC(=O)c1nnn(-c2cccc(C)c2)c1C(=O)OC,-,-,-,-,-,-,.,.,.,.,.,
Cc1ccc(Cl)cc1NC(=O)Cn1c(=O)cc(C)c2c(C)nn(C)c21,-,-,18.9µM,-,-,-,-,-,-,-,-,
Cc1ccc(C)c(N2CCN(CCCNC(=O)c3cnn(-c4cccc(Cl)c4)c3C3CCN(C(=O)OC(C)(C)C)CC3)CC2)c1,?,?,?,?,-,-,.,.,.,.,.,
COc1ccc(C=Cc2cc(OC)c(OC)c(OC)c2)cc1NC(=O)[C@H](N)CO,.,.,.,.,.,-,.,.,.,.,.,
CCN(CC)CCN(C(=O)c1ccco1)c1nc2c(C)c(C)ccc2s1,-,-,?,-,-,-,.,.,.,.,.,
CCOC(=O)c1cnc2c(Cl)cccc2c1NCCN1CCOCC1,-,-,-,-,-,-,.,.,.,.,.,
COc1ccc(-c2cc(C(=O)NCc3ccc(F)cc3)c3c(-c4ccc(F)cc4)[nH]nc3n2)cc1OC,-,?,?,-,-,-,.,.,.,.,.,
SMILES,p53null 39C tox,S16 F2sN tox,PMP22 txn,mTORC1 inh,p53null 32C tox,OvCa metastasis,NLuc sat counter,NLuc Km ctr,FLuc counter,S16 viab conf,PMP22 txn cnf,others
COc1ccc(-n2nc3c(N4CCCC(C(=O)NCCc5ccccc5C)C4)nnc(C)c3c2C)cc1 (stereo not given),-,?,17.9µM,-,-,-,?,-,-,?,?,
COc1ccc(CC(=O)Nc2sc3c(c2C(=O)Nc2cccc(C)c2)CCCCC3)cc1,?,25µM,10µM,9.3µM,-,-,-,-,-,?,?,
COc1ccc(N(C(=O)Cn2nnc3ccccc32)C(C(=O)NCc2ccccc2)c2ccc(F)cc2)cc1 (stereo not given),-,-,-,-,-,-,.,.,.,.,.,
Cc1cccc(-c2nnc(SCC(=O)Nc3ccc(C)c(C)c3)o2)c1,-,-,-,-,-,-,.,.,.,.,.,
COc1ccc(CNC(=O)c2cc(-c3ccc(OC)cc3)nc3n[nH]c(-c4cccc([N+](=O)[O-])c4)c23)cc1,-,-,?,-,-,-,.,.,.,.,.,
Cc1ccc(OCc2ccc(-c3nc(C#N)c(N4CCC(C)CC4)o3)o2)cc1,-,-,?,-,-,-,.,.,.,.,.,

# Screening data deposited in PubChem by National Center for Advancing Translational Sciences (NCATS).
